Records with an inconclusive call do not appear. Values without a mark were called inactive. Calls of active or inactive are those of the source. The call rests on the fitted dose curve; in most records, active means well fitted curve in either direction with a large enough effect (not every such curve was filed as active); inconclusive means small, poorly fitted or top-dose-only effect, or another doubt; inactive means flat fitted curve, though single readings scatter.
molecular target: Mitogen-activated protein kinase 10 (Mus musculus) (UniProt Q61831); experiment: JNK3 AlphaScreen Assay (AID 530); conditions: JNK3 lysate, c-Jun phosphorylation; series mostly up to 57.1 µM; activity change, negative = inhibition: at the top concentration;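 further: kinase came from lysate of stimulated human HepG2 cells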
Excerpt: NIH Chemical Genomics Center [NCGC]
NIH Molecular Libraries Screening Centers Network [MLSCN]
The c-jun N-terminal kinase (JNK) family are serine/threonine protein kinases that phosphorylate c-jun, a component of the transcription factor […] (AP-1). JNK kinases are members of the mitogen-activated protein kinase family including the extracellular regulated kinases and p38 kinases. Three JNK genes (JNK 1, 2, and 3) have been identified in humans so far. JNK1 and JNK2 have a broad distribution and JNK3 is primarily found in neuronal tissues and cardiac myocytes.
JNK3 has been under consideration as a target for the treatment of neurodegenerative disorders. […] JNK pathway is also involved in pathological process in a mouse model of Parkinson's disease (Xia et al., 2001).
Given these potential tissue distributions and links to neuroprotection, JNK3 inhibitors should provide useful investigational tools to study the role of this kinase in several diseases including, arthritis, stroke, myocardial infarction, ischemic injury and Parkinson's disease.
A homogeneous AlphaScreen is developed to measure the activity of JNK3. AlphaScreen is a two bead-based proximity-dependent chemical energy transfer luminescent assay platform. The phosphorylation of a biotinylated c-jun substrate by JNK3 can be detected with an antibody raised against phosphorylated c-jun. This process brings streptavidin donor beads and Protein-A acceptor beads to within a proximity range of <200 nm, and subsequently lead a chemical luminescent reaction upon exciting donor beads with 680 nm laser excitation light. Inhibition of JNK3 activity by small molecules and subsequent decrease in the antibody binding to biotinylated c-jun could attenuate or abolish this chemical luminescent reaction.
Yang DD, Kuan CY, Whitmarsh AJ, Rincon M, Zheng TS, Davis RJ, Rakic P and Flavell RA (1997) Absence of excitotoxicity-induced apoptosis in the hippocampus of mice lacking the Jnk3 gene. Nature 389:865-870. [PMID: 9349820]
Herdegen T, Claret FX, Kallunki T, Martin-Villalba A, Winter C, Hunter T, and Karin M (1998) Lasting N-terminal phosphorylation of c-Jun and activation of c-Jun N-terminal kinases after neuronal injury. J.Neurosci. 18:5124-5135. [PMID: 9651196]
Xia XG, Harding T, Weller M, Bieneman A, Uney JB and Schulz JB (2001) Gene transfer of the JNK interacting protein-1 protects dopaminergic neurons in the MPTP model of Parkinson's disease. Proc.Natl.Acad.Sci.U.S.A. 98:10433-10438.
NCGC Assay Protocol Summary:
GST-cJun (1-79) (Stratagene, La Jolla CA, #205145) was biotnylated by PerkinElmer (PerkinElmer-BioSignalInc. Montreal, Canada) and was detectable by the streptavidin Donor beads. Anti-(phospho)cJun (Ser73) antibody was from UpState (Charlottesvilles, VA, #06-659). JNK3-containing lysates were generated from HepG2 cells and pre-activated by interleukin1-beta and tumor necrosis factor alpha. All reagents were stored at -20 C before using. Phosphorylated biotinylated-GST-cJun was recognized by Anti-(phospho)cJun (Ser73) antibody and this process brings acceptor and donor beads together. Therefore JNK3 phosphorylation of cJun can be measured by Alpha reading by EnVision (PerkinElmer, Boston, MA).
The composition of kinase buffer was (in mM) 20 tris- HCl (pH 7.6) 10 MgCl2, 1 DTT, and 0.1 Na3VO4 and 0.01% Tween-20. Beads were diluted in detection buffer containing (in mM) 20 tris-HCl (pH 7.7), 20 NaCl and 80 EDTA and 0.3% BSA. The assay was performed at room temperature. All compounds were screened as titrations from 0.6 nM to 46 uM final concentration. The assay was performed in 1536-well format (white solid bottom and untreated) as follows:
Sequence,Parameter,Value,Description
1,Reagent,3 uL,Biotin-GST-cJun, Anti-(phospho)cJun and pre-activated JNK3-containing lysates
2,Compound,23 nL,Final concentration was 0.6nM to 46uM
3,Time,15 minutes,Room Temperature
4,Reagent,1 uL,ATP final concentration 10uM
6,Reagent,0.5 uL,2ng/well bead mixture
[…]
On the % scale 0 is the no-effect control and ±100 the full control effect.

SMILES | activity change, negative = inhibition | outcome
CCCCCCN(CCCCCC)C(=O)Cc1c(-c2ccc(F)cc2)[nH]c2ccccc12 | -4.65% | –
COc1ccccc1N1CCN(CCCCNC(=O)c2ccc3ccccc3c2)CC1 | 10.1% [at 25.6 µM] | –
S=C(S)N1CCCC1 | 2.94% | –
Fc1ccc(CN(C2=NCCN2)c2c(Cl)cccc2Cl)cc1 | 16.7% | –
CCCn1c(=O)c2[nH]c(-c3ccc(S(=O)(=O)O)cc3)nc2n(CCC)c1=O | 11.9% | –
COc1ccccc1N1CCN(CCN(C(=O)c2ccc(F)cc2)c2ccccn2)CC1 | -7.85% | –
CCCc1c(-c2ccc(O)cc2)nn(-c2ccc(O)cc2)c1-c1ccc(O)cc1 | -25.5% | –
COc1ccc2c(c1)c(CC(=O)O)c(C)n2C(=O)c1ccccc1 | 5.71% | –
O=C(O)C1CCNCC1 | 6.99% | –
Cn1c(=O)c2[nH]c(-c3ccc(S(=O)(=O)O)cc3)nc2n(C)c1=O | 2.13% | –
C=CC[C@H](N)C(=O)O | 8.16% | –
CN[C@H](CC(=O)O)C(=O)O | – | inactive
COc1cc(CC(=O)O)ccc1O | 1.47% | –
[Li+] | -25% | –
Cn1c(=O)[nH]c2ncn(C)c2c1=O | 4.95% | –
Nc1ncnc2c1c(-c1ccc(Oc3ccccc3)cc1)cn2C1CCCC1 | 8.44% | –
NC(=O)c1ccccc1 | – | inactive
c1ccc2nc(C3=NCCN3)ccc2c1 | 2.15% | –
O=c1[nH]c2ccccc2c2ccccc12 | -7.12% | –
CC(=O)N[C@@H](Cc1c[nH]c2ccccc12)C(=O)OCc1cc(C(F)(F)F)cc(C(F)(F)F)c1 | – | inactive

SMILES | activity change, negative = inhibition | outcome
NC(N)=NC(N)=Nc1cccc(Cl)c1 | – | inactive
O=C(O)C1=CCCNC1 | -3.89% | –
CCCCOC(=O)NS(=O)(=O)c1sc(CC(C)C)cc1-c1ccc(Cn2c(CC)nc3c(C)cc(C)nc32)cc1 | -0.81% | –
NC/C=C\C(=O)O | – | inactive
O=c1cc(-c2ccccc2)[nH]c2nc(Cl)ccc12 | 9.24% | –
Oc1cc(O)c2c(c1)O[C@H](c1ccc(O)c(O)c1)[C@@H](O)C2 | 15.4% | –
O=c1[nH]c(=S)[nH]c(-c2ccccc2)c1Cc1c(O)ccc2ccccc12 | 0.827% [at 11.4 µM] | –
O=C(OCCN1CCOCC1)C1(c2ccccc2)CCCCC1 | -25.8% | –
Nc1nc2ccc(Cl)cc2c2nc(-c3ccco3)nn12 | 1.71% | –
COc1ccc(CCN(C)CCc2ccc(OC)c(OC)c2)cc1OC | – | inactive
COc1ccc(C(=O)NCc2cccnc2)cc1C(=O)NCc1cccnc1 | – | inactive
O=c1[nH]ccc2c(O)cccc12 | 41.1% | –
NCCCNCCCCNCCCN | – | inactive
NS(=O)(=O)c1cccc2c1c([N+](=O)[O-])cc1nc(O)c(O)nc12 | -17.9% | –
COc1cc(CNC(=O)CCCCCCC(C)C)ccc1O | – | inactive
Nc1ccc(N2C(=O)c3ccccc3C2=O)c(Cl)c1 | -0.659% | –
COCc1nc2c([nH]1)c(=O)n(C)c(=O)n2CC(C)C | – | inactive
NC(=Nc1ccccc1)NC(=O)c1nc(Cl)c(N)nc1N | 19.3% | –
O=C(O)/C(=C/c1c(C(=O)O)[nH]c2cc(Cl)cc(Cl)c12)c1ccccc1 | 30.9% | –
NC1(C(=O)O)CCCCC1 | -6.54% | –

— PubChem BioAssay (NCATS)
